Measurements taken from PubChem BioAssay (Tox21).
“And” between values parts separate entries of the source, which are not always exact repeats. Identical values can stand only once. Records with an inconclusive call do not appear. A call without a number means that no potency is given here. The source holds several records for some structures; these can differ, active in one and inactive in another. The source made the active and inactive calls. Unless noted, the call rests on the fitted dose curve; in most records, active means well fitted curve in the direction sought with a large enough effect in the repeat runs; inconclusive means weak or mixed curves; inactive means no such curve, though single readings can be large; an effect the other way counts as inactive or inconclusive.

Legend:
[1] = qHTS assay to identify aromatase inhibitors - cell viability counter screen (AID 743084);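 further: cells stimulated with testosterone during compound exposure; nearly all actives have a fitted effect of over 55% in size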; further: potency means the concentration at half of the fitted maximal effect
[2] = biological target: Aryl hydrocarbon receptor (Homo sapiens) (UniProt P35869); test: qHTS assay to identify small molecule that activate the aryl hydrocarbon receptor (AhR) signaling pathway (AID 743085); further: nearly all actives have a fitted effect of over 15% in size; further: potency means the concentration at half of the fitted maximal effect;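 on activation: HG2L7.5c1 human HepG2 liver cells with stably integrated DRE-driven firefly reporter; series mostly up to about 70 µM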
In short: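 24 h compound exposure, 37C, HepG2-derived HG2L7.5c1 cells with DRE-responsive luciferase. Readouts: fluorescence viability, then luminescence at room temperature after 30 min.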

[3] = qHTS assay to identify small molecule that activate the aryl hydrocarbon receptor (AhR) signaling pathway - cell viability counter screen (AID 743086);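 further: HepG2 liver cells carrying the AhR DRE luciferase reporter; series mostly up to about 70 µM; nearly all actives have a fitted effect of over 45% in size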
In short: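 HepG2-AhR-luc (HG2L7.5c1) cells, 4000/well, treated 24 h at 37 C with compound; viability measured as CellTiter-Fluor fluorescence after 30 min in the same wells as the luciferase read.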

[4] = qHTS assay to identify small molecule antagonists of the peroxisome proliferator-activated receptor gamma (PPARg) signaling pathway - cell viability counter screen (AID 743194); further: nearly all actives have a fitted effect of over 55% in size
In short: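 Cytotoxicity counter screen in PPARg-bla HEK293H cells, same wells as reporter assay. Compounds plus 50 nM rosiglitazone (final) for 17 h at 37 C, then viability read by CellTiter-Glo luminescence.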

[5] = qHTS assay for small molecule agonists of the antioxidant response element (ARE) signaling pathway - cell viability counter screen (AID 743203; calls by dose curve; further: nearly all actives have a fitted effect of over 55% in size)
In short: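 Viability counter screen: CellTiter-Glo luminescence, read after 30 min at room temperature, in ARE-bla HepG2 wells. Compound exposure lasted 16 h at 37C/5% CO2, following a 5 h pre-incubation of the cells after plating.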

[6] = qHTS assay for small molecule activators of the heat shock response signaling pathway (AID 743210; active means well fitted activation curve with a large enough effect in the signal ratio in the repeat runs, with a control signal flat, not every such curve was filed as active; the % refers to the signal ratio; further: potency means the concentration at half of the fitted maximal effect;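 on activation: HeLa cells with beta-lactamase reporter driven by heat shock elements; series mostly up to about 63 µM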)
In short: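 Following overnight attachment, HSE-bla HeLa cells received test compounds for 5 h at 37 C; beta-lactamase activity was then detected via FRET substrate fluorescence.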

[7] = qHTS assay to identify small molecule agonists of the peroxisome proliferator-activated receptor delta (PPARd) signaling pathway - cell viability counter screen (AID 743211); further: nearly all actives have a fitted effect of over 55% in size
In short: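 Luminescent ATP viability assay (CellTiter-Glo, 30 min RT) in UAS-bla HEK293H cells carrying the PPAR delta reporter construct, 3000 cells/well, after a 17 h compound treatment at 37 C.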

[8] = biological target: Peroxisome proliferator-activated receptor delta (Homo sapiens) (UniProt Q03181); test: qHTS assay to identify small molecule agonists of the peroxisome proliferator-activated receptor delta (PPARd) signaling pathway (AID 743212; calls by dose curve)
In short: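 Tox21 library screened in GeneBLAzer PPARd UAS-bla HEK293H cells. After compound treatment at 37 C, a FRET-based beta-lactamase substrate was applied for 2 h and fluorescence recorded.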

[9] = qHTS assay to identify small molecule antagonists of the peroxisome proliferator-activated receptor delta (PPARd) signaling pathway - cell viability counter screen (AID 743213); further: nearly all actives have a fitted effect of over 50% in size
In short: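 PPARd-bla HEK293H cells (3000/well) got compound plus 300 nM L165041 agonist for 17 h at 37 C. Viability in the same wells came from CellTiter-Glo luminescence after 30 min at room temperature.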

[10] = qHTS assay to identify small molecule agonists of the farnesoid-X-receptor (FXR) signaling pathway - cell viability counter screen (AID 743218); further: nearly all actives have a fitted effect of over 45% in size
In short: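 Viability counter screen in the same wells: CellTiter-Glo luminescence, 30 min room-temperature incubation, measured after the beta-lactamase read. Cells were GeneBLAzer FXR-UAS-bla HEK 293T, compound-treated 16 h at 37C.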

[11] = qHTS assay to identify small molecule antagonists of the farnesoid-X-receptor (FXR) signaling pathway - cell viability counter screen (AID 743221; active means well fitted cell-killing curve with a large enough effect in the repeat runs, not every such curve was filed as active; further: nearly all actives have a fitted effect of over 50% in size)
In short: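 In GeneBLAzer FXR-UAS-bla HEK 293T cells stimulated with 50 uM chenodeoxycholic acid (final), compounds acted for 16 h at 37 C. Viability was assessed afterwards by CellTiter-Glo luminescence.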

[12] = biological target: Vitamin D3 receptor (Homo sapiens) (UniProt P11473); test: qHTS assay to identify small molecule antagonists of the vitamin D receptor (VDR) signaling pathway (AID 743223; active means well fitted inhibition curve with a large enough effect in the signal ratio in the repeat runs, not every such curve was filed as active; the % refers to the signal ratio)
In short: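 Agonist 1alpha,25-dihydroxyvitamin D3 (3 nM in well) was added with each compound to VDR-bla cells preincubated 4 h. Cells stood 16 h at 37C, then FRET substrate 2 h at room temperature; fluorescence intensity recorded.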

[13] = biological target: Peroxisome proliferator-activated receptor gamma (Homo sapiens) (UniProt P37231); test: qHTS assay to identify small molecule agonists of the peroxisome proliferator-activated receptor gamma (PPARg) signaling pathway (AID 743094; active means well fitted activation curve with a large enough effect in the signal ratio in the repeat runs, not every such curve was filed as active; the % refers to the signal ratio)
In short: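 Agonist activity was taken from a beta-lactamase reporter (FRET substrate, 1 h at room temperature) in HEK293H cells carrying a PPARg UAS-bla construct. Compounds in DMSO were incubated 17 h at 37C after a 5 h cell pre-incubation.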

[14] = biological target: Peroxisome proliferator-activated receptor gamma (Homo sapiens) (UniProt P37231); test: qHTS assay to identify small molecule antagonists of the peroxisome proliferator-activated receptor gamma (PPARg) signaling pathway (AID 743191; calls by dose curve; further: series mostly up to about 63 µM; nearly all actives have a fitted effect of over 30% in size)
In short: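 GeneBLAzer PPARg UAS-bla HEK293H cells, 5 h post-plating, exposed to compounds 17 h at 37C. LiveBLAzer B/G FRET substrate added for 1 h at room temperature; beta-lactamase reporter read by fluorescence intensity.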

[15] = qHTS assay for small molecule agonists of the antioxidant response element (ARE) signaling pathway (AID 743202; active means well fitted activation curve with a large enough effect in the signal ratio in the repeat runs, not every such curve was filed as active; the % refers to the signal ratio; further: potency means the concentration at half of the fitted maximal effect)
In short: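 HepG2 ARE-bla cells; 16 h treatment at 37 C; FRET-based beta-lactamase fluorescence read after 2 h substrate incubation at room temperature.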

[16] = biological target: Bile acid receptor (Homo sapiens) (UniProt Q96RI1); test: qHTS assay to identify small molecule antagonists of the farnesoid-X-receptor (FXR) signaling pathway (AID 743217; active means well fitted inhibition curve with a large enough effect in the signal ratio in the repeat runs, not every such curve was filed as active; the % refers to the signal ratio)
In short: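 Antagonist mode: chenodeoxycholic acid at 50 uM final stimulates a UAS-driven beta-lactamase reporter in HEK 293T FXR-bla cells during 16 h, 37C compound exposure. Read-out is FRET substrate fluorescence after 2 h at room temperature.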

[17] = biological target: Bile acid receptor (Homo sapiens) (UniProt Q96RI1); test: qHTS assay to identify small molecule agonists of the farnesoid-X-receptor (FXR) signaling pathway (AID 743220; active means well fitted activation curve with a large enough effect in the signal ratio in the repeat runs, not every such curve was filed as active; the % refers to the signal ratio)
In short: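 FXR-UAS-bla HEK 293T cells carrying a UAS-driven beta-lactamase reporter were plated for 5 h at 37C/5% CO2, then exposed to DMSO-dissolved Tox21 10K compounds for 16 h at 37C. A LiveBLAzer B/G FRET substrate was loaded for 2 h at room temperature before fluorescence reading.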

[18] = biological target: Vitamin D3 receptor (Homo sapiens) (UniProt P11473); test: qHTS assay to identify small molecule agonists of the vitamin D receptor (VDR) signaling pathway (AID 743222; calls by dose curve)
In short: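 Agonist mode, beta-lactamase reporter: fluorescence from LiveBLAzer B/G FRET substrate (2 h, room temperature) read after 16 h compound treatment at 37 C of VDR-bla cells, which were pre-incubated 4 h after seeding.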

[19] = qHTS assay for small molecule activators of the heat shock response signaling pathway - cell viability counter screen (AID 743209); further: nearly all actives have a fitted effect of over 50% in size
In short: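 Cytotoxicity counter screen run in the same wells as the heat-shock bla reporter assay: HeLa HSE-bla cells, 5 h compound exposure at 37 C, viability read by CellTiter-Glo luminescence.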

[20] = biological target: Peroxisome proliferator-activated receptor delta (Homo sapiens) (UniProt Q03181); test: qHTS assay to identify small molecule antagonists of the peroxisome proliferator-activated receptor delta (PPARd) signaling pathway (AID 743215; active means well fitted inhibition curve with a large enough effect in the signal ratio in the repeat runs, not every such curve was filed as active; the % refers to the signal ratio;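 further: cells stimulated with agonist L165041 at 300 nM final during compound exposure; series mostly up to about 62 µM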)
In short: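 Agonist L165041 (300 nM final) added with compound to PPARd-bla HEK293H UAS-bla reporter cells; 17 h incubation at 37 C. Read-out: LiveBLAzer FRET substrate, 2 h at room temperature, fluorescence intensity.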

Sequence of Peroxisome proliferator-activated receptor delta (Homo sapiens) (Q03181 whole entry, looked up): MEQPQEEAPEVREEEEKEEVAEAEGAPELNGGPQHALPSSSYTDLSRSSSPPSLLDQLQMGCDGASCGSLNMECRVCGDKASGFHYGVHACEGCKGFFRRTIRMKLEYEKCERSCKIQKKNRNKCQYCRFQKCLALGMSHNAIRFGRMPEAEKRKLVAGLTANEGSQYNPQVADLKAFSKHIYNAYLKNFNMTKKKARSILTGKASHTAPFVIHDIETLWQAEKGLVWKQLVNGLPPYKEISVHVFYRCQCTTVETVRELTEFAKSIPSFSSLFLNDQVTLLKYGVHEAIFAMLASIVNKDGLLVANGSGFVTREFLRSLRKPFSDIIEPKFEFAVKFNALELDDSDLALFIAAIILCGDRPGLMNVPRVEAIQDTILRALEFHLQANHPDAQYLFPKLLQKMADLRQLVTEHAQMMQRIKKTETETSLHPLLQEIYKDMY
Sequence of Bile acid receptor (Homo sapiens) (Q96RI1 whole entry, looked up): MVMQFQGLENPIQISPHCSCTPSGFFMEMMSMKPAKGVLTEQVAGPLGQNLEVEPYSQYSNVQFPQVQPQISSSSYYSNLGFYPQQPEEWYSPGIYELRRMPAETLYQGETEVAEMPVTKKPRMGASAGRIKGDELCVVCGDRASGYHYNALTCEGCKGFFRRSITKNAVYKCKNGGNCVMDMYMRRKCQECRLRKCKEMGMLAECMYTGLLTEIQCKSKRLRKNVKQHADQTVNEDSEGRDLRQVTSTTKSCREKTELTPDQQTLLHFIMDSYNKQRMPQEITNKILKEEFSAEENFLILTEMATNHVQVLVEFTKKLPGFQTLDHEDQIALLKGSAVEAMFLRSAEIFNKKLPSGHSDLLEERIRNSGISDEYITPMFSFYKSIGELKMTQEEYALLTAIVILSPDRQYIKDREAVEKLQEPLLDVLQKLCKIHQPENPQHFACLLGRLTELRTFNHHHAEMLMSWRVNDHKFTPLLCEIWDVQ
Sequence of Aryl hydrocarbon receptor (Homo sapiens) (P35869 whole entry, looked up): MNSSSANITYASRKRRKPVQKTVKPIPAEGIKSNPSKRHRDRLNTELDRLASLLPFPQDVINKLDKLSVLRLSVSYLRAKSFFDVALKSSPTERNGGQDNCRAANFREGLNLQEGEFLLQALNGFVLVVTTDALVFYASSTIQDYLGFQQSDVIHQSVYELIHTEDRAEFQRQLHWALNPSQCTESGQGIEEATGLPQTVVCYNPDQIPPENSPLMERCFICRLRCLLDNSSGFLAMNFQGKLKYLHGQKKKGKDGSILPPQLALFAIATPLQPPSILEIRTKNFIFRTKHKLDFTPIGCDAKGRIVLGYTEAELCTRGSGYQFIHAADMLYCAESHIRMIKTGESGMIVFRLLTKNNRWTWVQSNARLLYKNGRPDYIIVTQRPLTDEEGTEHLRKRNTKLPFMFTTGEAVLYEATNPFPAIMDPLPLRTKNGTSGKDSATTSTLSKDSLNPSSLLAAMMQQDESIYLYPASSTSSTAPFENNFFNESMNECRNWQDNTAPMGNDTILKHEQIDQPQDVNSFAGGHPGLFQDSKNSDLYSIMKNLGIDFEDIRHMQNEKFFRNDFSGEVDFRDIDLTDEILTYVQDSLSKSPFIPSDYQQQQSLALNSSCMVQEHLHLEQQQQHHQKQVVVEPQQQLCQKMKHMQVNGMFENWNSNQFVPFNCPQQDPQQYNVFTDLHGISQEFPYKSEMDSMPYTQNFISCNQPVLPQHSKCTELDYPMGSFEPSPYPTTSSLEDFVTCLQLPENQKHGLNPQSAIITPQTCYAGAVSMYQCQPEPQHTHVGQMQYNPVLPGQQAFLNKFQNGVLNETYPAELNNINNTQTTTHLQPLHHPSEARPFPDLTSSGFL
Sequence of Peroxisome proliferator-activated receptor gamma (Homo sapiens) (P37231 whole entry, looked up): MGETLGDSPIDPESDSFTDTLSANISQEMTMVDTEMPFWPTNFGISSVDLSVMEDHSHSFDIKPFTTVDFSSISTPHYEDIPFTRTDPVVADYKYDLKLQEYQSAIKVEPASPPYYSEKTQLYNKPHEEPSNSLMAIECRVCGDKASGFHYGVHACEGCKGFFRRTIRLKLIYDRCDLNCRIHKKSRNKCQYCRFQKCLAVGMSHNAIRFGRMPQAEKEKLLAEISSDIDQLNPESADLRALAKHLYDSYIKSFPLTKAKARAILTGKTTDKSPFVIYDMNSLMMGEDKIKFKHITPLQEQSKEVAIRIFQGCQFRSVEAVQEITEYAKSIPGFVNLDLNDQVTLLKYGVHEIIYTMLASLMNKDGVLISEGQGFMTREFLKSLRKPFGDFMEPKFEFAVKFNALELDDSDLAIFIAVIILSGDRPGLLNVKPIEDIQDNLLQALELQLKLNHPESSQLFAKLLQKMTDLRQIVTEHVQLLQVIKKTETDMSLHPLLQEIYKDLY
Sequence of Vitamin D3 receptor (Homo sapiens) (P11473 whole entry, looked up): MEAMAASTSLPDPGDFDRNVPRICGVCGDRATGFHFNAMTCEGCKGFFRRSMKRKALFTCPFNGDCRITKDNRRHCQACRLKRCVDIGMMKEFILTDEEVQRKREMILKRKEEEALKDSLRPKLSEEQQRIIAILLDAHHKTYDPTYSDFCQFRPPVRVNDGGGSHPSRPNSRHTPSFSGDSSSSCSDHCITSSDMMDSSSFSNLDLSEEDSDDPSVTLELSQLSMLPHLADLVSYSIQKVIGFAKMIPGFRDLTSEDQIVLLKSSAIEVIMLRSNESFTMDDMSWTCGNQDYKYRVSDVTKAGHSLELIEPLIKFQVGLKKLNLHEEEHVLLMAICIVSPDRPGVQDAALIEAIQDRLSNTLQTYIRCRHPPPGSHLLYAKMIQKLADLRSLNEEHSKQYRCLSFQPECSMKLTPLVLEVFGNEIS

Row | Compound | Potency [1] | Potency [2] | outcome [3] | outcome [4] | outcome [5] | Potency [6] | outcome [7] | outcome [8] | outcome [9] | Potency [10] | Potency [11] | outcome [12] | outcome [13] | outcome [14] | Potency [15] | outcome [16] | outcome [17] | outcome [18] | outcome [19] | Potency [20]
1 | CCCCC(CC)COC(=O)C(C#N)=C(c1ccccc1)c1ccccc1 (configuration not stated) | inactive | inactive | inactive | inactive | inactive | inactive | inactive | inactive | inactive | inactive | inactive | inactive |  |  |  |  |  |  |  | 
2 | CSCCC=O | inactive | inactive | inactive |  | inactive |  | inactive | inactive | inactive | inactive | inactive | inactive | inactive | inactive | inactive | inactive | inactive | inactive |  | 
3 | Cc1cccc(O)c1 | inactive | inactive |  | inactive | inactive | inactive | inactive | inactive | inactive | inactive | inactive |  | inactive | inactive | inactive |  |  |  | inactive | 
4 | OC[C@H]1O[C@@](CO)(O[C@H]2O[C@H](CO)[C@@H](O)[C@H](O)[C@H]2O)[C@@H](O)[C@@H]1O | inactive | inactive |  | inactive | inactive | inactive | inactive | inactive | inactive | inactive | inactive |  | inactive | inactive | inactive | inactive | inactive |  | inactive | inactive
5 | COc1ccc(Cl)cc1C(=O)NCCc1ccc(S(=O)(=O)NC(=O)NC2CCCCC2)cc1 | inactive | inactive | inactive | inactive | inactive | inactive | inactive | inactive | inactive | inactive | inactive |  | inactive |  |  | inactive | inactive |  | inactive | 
6 | CCCCN(CCCC)CCCC | inactive | inactive | inactive |  | inactive | inactive | inactive | inactive | inactive | inactive | inactive | inactive |  |  | inactive | inactive | inactive | inactive | inactive | 
7 | O=C(O)CC(C(=O)O)C(CC(=O)O)C(=O)O (configuration not stated) | inactive | inactive |  | inactive | inactive | inactive | inactive | inactive | inactive | inactive | inactive | inactive | inactive | inactive | inactive | inactive | inactive |  | inactive | inactive
8 | CCCCCOC(C)=O | inactive | inactive |  | inactive | inactive | inactive | inactive | inactive | inactive | inactive | inactive | inactive | inactive | inactive | inactive | inactive | inactive | inactive |  | inactive
9 | C[Si](O[Si](C)(C)C)O[Si](C)(C)C | inactive | inactive |  | inactive | inactive | inactive | inactive | inactive | inactive | inactive | inactive | inactive | inactive | inactive | inactive | inactive | inactive |  | inactive | 
10 | CCCSc1ccc2nc(NC(=O)OC)[nH]c2c1 | inactive | 4.52 µM (active) and 34.4 µM (active) | inactive | inactive | inactive | 16.7 µM (active) | inactive |  | inactive | inactive |  |  |  |  | inactive |  |  |  |  | 
11 | CCCCCCCCCCCCc1ccccc1 | inactive | inactive |  | inactive | inactive | inactive | inactive | inactive | inactive | inactive | inactive | inactive | inactive | inactive | inactive | inactive | inactive |  | inactive | inactive
12 | O=C(O)c1cc(O)c(O)c(O)c1 | inactive and 49 µM (active) | inactive |  |  | inactive | inactive | inactive | inactive | inactive | inactive | inactive | inactive | inactive |  |  |  |  |  |  | 
13 | c1c[nH]cn1 | inactive | inactive |  | inactive | inactive | inactive | inactive | inactive | inactive | inactive | inactive | inactive | inactive | inactive |  |  |  | inactive | inactive | 
14 | CC(C)CC(=O)CC(C)C |  |  | inactive | inactive | inactive | inactive | inactive |  | inactive | inactive | inactive | inactive |  |  | inactive |  |  |  |  | 
15 | CCCCCCCCC/C=C/CC1CC(=O)OC1=O (configuration not stated) |  |  | inactive | inactive | inactive | inactive | inactive | inactive | inactive |  | inactive | inactive |  |  |  | inactive | inactive |  |  | 
16 | Nc1cc([N+](=O)[O-])ccc1O | 54.5 µM (active) |  |  | inactive | inactive | inactive | inactive | inactive | inactive | inactive | inactive | inactive | inactive | inactive | 17.1 µM (active) |  |  | inactive |  | inactive
17 | CCC(O)OC(O)CC (configuration not stated) | inactive | inactive |  |  | inactive | inactive | inactive |  | inactive | inactive | inactive | inactive | inactive | inactive | inactive |  |  | inactive |  | 
18 | Cc1cnc(C(=O)NCCc2ccc(S(=O)(=O)NC(=O)NC3CCCCC3)cc2)cn1 | inactive |  | inactive | inactive | inactive | inactive | inactive | inactive | inactive | inactive | inactive |  | inactive |  |  |  |  |  | inactive | 
19 | N[C@@H](Cc1cc(I)c(Oc2cc(I)c(O)c(I)c2)c(I)c1)C(=O)O | inactive | 13.8 µM (active) |  | inactive | inactive | inactive | inactive | inactive | inactive | inactive | inactive | inactive | inactive |  | inactive |  |  | inactive |  | 
